JMJD2A Tudor inh: qHTS Assay for Inhibitors of JMJD2A-Tudor Domain. AlphaScreen JMJD2A-Tudor / H3K4me3 peptide binding. Potency, µM (highest dose often 114 µM), for the others: top-dose activity change, negative = inhibition, hits mostly inhibitors. actives 4.4% (n = 390,000); note: % is set by controls: 0 for no effect and ±100 for the full control effect; nearly all actives have a fitted effect of over 50% in size
HP1b binding inh: HTS for Inhibitors of HP1-beta Chromodomain Interactions with Methylated Histone Tails; actives 0.56% (n = 390,000); Potency, µM (titrated, usually from 114 µM), for inactives: at the top dose activity change, negative = inhibition, most hits filed as inhibitors; Chromobox protein homolog 1 (Homo sapiens), P83916; AID 540317, 2011; AlphaScreen HP1-beta / biotin-H3K9me3 peptide binding; note: nearly all actives have a fitted effect of over 70% in size
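AlphaScreen: HP1-beta (50 nM) preformed 30 min with biotin-H3(1-18)K9me3 peptide (50 nM) in PBS pH 7.4, 0.01% Tween-20. Compound added for 30 min at RT, then streptavidin donor/nickel chelate acceptor beads (10 ug/mL) for 30 min.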
G9a inh: qHTS Assay for Inhibitors of Histone Lysine Methyltransferase G9a. actives 8.8% (n = 350,000). Histone-lysine N-methyltransferase EHMT2 (Homo sapiens), Q96KQ7. Potency, µM (titrated, usually from 102 µM), for the others: top-dose activity, negative = inhibition, most hits filed as inhibitors. G9a H3K9 monomethylation, AlphaScreen, 2 h; note: % is set by controls: 0 for no effect and ±100 for the full control effect; nearly all actives have a fitted effect of over 75% in size
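Quantitative HTS format: methyltransferase activity on a biotin-tagged H3K9 peptide is measured by AlphaScreen, using a rabbit anti-monomethyl-H3K9 antibody with streptavidin donor and anti-IgG acceptor beads. Final levels are 20 nM enzyme, 500 nM peptide, 20 uM SAM; 2 h RT.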
BAZ2B block: qHTS Assay for Inhibitors of BAZ2B. Bromodomain adjacent to zinc finger domain protein 2B (Homo sapiens), Q9UIF8. AlphaScreen BAZ2B-H3K14Ac peptide displacement. Potency, µM (doses to about 114 µM), for the others: top-dose activity change, negative = inhibition, usual class: inhibitors. actives 4.4% (n = 360,000); note: % is set by controls: 0 for no effect and ±100 for the full control effect; nearly all actives have a fitted effect of over 60% in size
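Inhibition is scored as reduced AlphaScreen emission. The BAZ2B/b-H3(5-23)K14Ac complex (50 nM each) in PBS pH 7.4, 0.01% Tween-20 meets compound (up to 110 uM) for 30 min at RT before bead addition.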
PLK1 PBD block: qHTS for Inhibitors of PLK1-PDB (polo-like kinase 1 - polo-box domain): Primary Screen. Plk1 PBD binding of FITC phosphopeptide, fluorescence polarization. Potency, µM, for inactives: max response, negative = inhibition, usual class: inhibitors. actives 2.8% (n = 360,000); note: series mostly up to about 57 µM; % is set by controls: 0 for no effect and ±100 for the full control effect; nearly all actives have a fitted effect of over 65% in size
Target sequence (P53350 whole entry, looked up, the tested form may be a part): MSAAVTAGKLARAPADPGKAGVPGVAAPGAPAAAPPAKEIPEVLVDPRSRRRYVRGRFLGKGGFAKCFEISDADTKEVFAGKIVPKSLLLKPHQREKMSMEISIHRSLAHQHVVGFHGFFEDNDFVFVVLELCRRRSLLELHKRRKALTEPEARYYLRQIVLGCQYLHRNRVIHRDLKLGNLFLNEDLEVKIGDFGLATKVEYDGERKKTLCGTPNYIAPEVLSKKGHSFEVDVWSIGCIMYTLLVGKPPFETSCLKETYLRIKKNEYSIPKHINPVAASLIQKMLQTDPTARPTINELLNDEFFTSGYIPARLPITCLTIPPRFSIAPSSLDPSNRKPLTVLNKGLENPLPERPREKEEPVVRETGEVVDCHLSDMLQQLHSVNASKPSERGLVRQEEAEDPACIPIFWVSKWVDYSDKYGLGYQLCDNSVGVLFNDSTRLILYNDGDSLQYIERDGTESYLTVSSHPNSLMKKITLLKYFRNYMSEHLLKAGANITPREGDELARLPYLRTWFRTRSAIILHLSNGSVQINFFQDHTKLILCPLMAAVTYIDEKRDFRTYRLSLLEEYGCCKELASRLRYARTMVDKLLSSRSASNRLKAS
Sfp inh: qHTS Assay for Inhibitors of Bacillus subtilis Sfp phosphopantetheinyl transferase (PPTase); Potency, µM, for the others: largest response in the series, negative = inhibition, actives largely listed as inhibitors; actives 3.5% (n = 310,000); Biochemical Sfp PPTase activity, qHTS; 4'-phosphopantetheinyl transferase ffp (Bacillus subtilis), Q9F4F7;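 note: the enzyme is Sfp with the accession as filed and its product quenches rhodamine fluorescence; 0% = enzyme reaction without inhibitor and -100% = no enzyme wells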
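Buffer: 50 mM Hepes-Na pH 7.6, 10 mM MgCl2, 0.01% Nonidet P-40, 0.01% BSA. Enzyme 15 nM, pre-exposed to compound 15 min; substrates then added and fluorescence change tracked over 30 min.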
* marks the source's active call; other numbers are inactive results; ? = inconclusive; . = no result given; [ ] = dose if it differs, or a comment. Shown are actives, neighbours in structure and some others; about 12% of the full set was active somewhere. Calls come from the whole dose curve; as a rule, active = well fitted curve in the direction sought with a large enough effect; inconclusive = small, poorly fitted or top-dose-only effect, or another doubt; inactive = no such curve, though single readings can be large; an effect the other way counts as inactive or inconclusive. Potency is the fitted concentration of half-maximal effect.

SMILES	JMJD2A Tudor inh	HP1b binding inh	G9a inh	BAZ2B block	PLK1 PBD block	Sfp inh
COc1ccccc1CNc1nc2nc(C)c(Cl)c(=O)n2[nH]1	-14%	32%	13µM*	14%	-5%	13%
COc1ccc(Br)cc1/C=N/NC(=O)C[n+]1ccccc1	-9%	34%	-13%	-15%	-4%	5%
c1ccc2c(CCc3ccncc3)cccc2c1	3%	74%	.	.	-7%	.
O=C(/C=C/Nc1ccc(F)cc1)c1cccs1	0%	34%	.	.	-16%	.
CC(=O)NNC(=S)NC(=O)C(c1ccccc1)c1ccccc1	-18%	31%	.	-5%	-7%	4%
CC(C)(C)OC(=O)N1CCC(NC(=O)c2[nH]cnc2C(=O)Nc2ccon2)CC1	-23%	63%	11%[0.501 µM]	56µM*	5%	.
COc1ncccc1C(=O)N1CCCC(C(=O)Nc2cccc(-c3ccc(F)cc3)c2)C1 (stereo not given)	.	.	.	.	0%	.
CCc1ccc(C2c3c(oc4ccc(C)cc4c3=O)C(=O)N2c2nc(C)c(C)s2)cc1 (stereo not given)	3%	26%	6%[59 µM]	-1%	.	.
COc1ccc2c(CC(=O)NCc3ccc4c(c3)OCO4)coc2c1	40µM*	-19%	?	50µM*	-16%	11%
CCn1c(C)c(C)c2cc(C(=O)NCCc3cc(OC)c(OC)c(OC)c3)ccc21	?	-12%	?	45µM*	.	.
CC(=O)c1cnc2nc(SCc3ccc(Cl)cc3)nn2c1C	-5%	59%	20%	10%	-8%	-10%
COc1cc(NS(=O)(=O)c2cccc([N+](=O)[O-])c2)c2ncccc2c1	56µM*	.	.	.	.	14%
COc1cc(NCCCC(C)N)c2ncccc2c1 (stereo not given)	22µM*	-10%	?	32µM*	-19%	56µM*
COc1ccc(N2CCN(C(=O)Cc3ccc(OC)c(OC)c3)CC2)cc1	13µM*	-19%	3%[59 µM]	8%[0.457 µM]	24µM*	7%
Cc1[nH]n(C(N)=S)c(=O)c1N=Nc1ccc2ccccc2c1	45µM*	?	32µM*	25µM*	-1%	11%
O=C1C(Nc2ccccc2)=C(NS(=O)(=O)c2ccccc2)C(=O)c2ccccc21	-5%	2%	-8%[59 µM]	-13%	-11%	-2%
O=c1c2c3c(sc2nnn1Cc1ccc(F)cc1)CCCC3	34%	67%	18%[59 µM]	90%	.	.
CCN(CCO)Cc1cc(=O)oc2cc3c(cc12)CCC3	-4%	37%	40µM*	-25%	2%	9%
Cc1scc(-c2n[nH]c(=S)n2C(C)c2ccccc2)c1C (stereo not given)	79µM*	16%	2µM*	?	-4%	11%
NN=C1c2ccccc2-c2ccc(N)cc21	?	-23%	.	.	-2%	.
COc1ccc(N2CCN(C(=O)c3ccccc3NC(=O)c3ccccc3)CC2)cc1	-31%	-11%	45µM*	-38%	-6%	2%
CC1=CN2C(=N)/C(=C/c3ccc([N+](=O)[O-])o3)C(=O)N=C2S1	79µM*	?	?	45µM*	?	35µM*
Cc1cccc(NC(=S)N/N=C/c2c[nH]c3ccccc23)c1	?	?	-21%[59 µM]	50µM*	-13%	1%
Cc1ccc(S(=O)(=O)N(CC(=O)N2CCOCC2)CC(=O)N2CCOCC2)cc1	-3%	28%	1%[59 µM]	8%	0%	1%
C[C@@H]1NC(=O)[C@H](CCC(N)=O)NC(=O)c2cc([N+](=O)[O-])cc(I)c2NCC[C@@H](C(N)=O)NC1=O	-35%	4%	11µM*	?	-20%	2%
SMILES	JMJD2A Tudor inh	HP1b binding inh	G9a inh	BAZ2B block	PLK1 PBD block	Sfp inh
COc1ccc(NS(=O)(=O)c2cc(N)ccc2N2CCCC2)cc1	56µM*	?	.	.	-11%	.
CCOc1ccc(/C=N/Nc2ccc(C(F)(F)F)cc2[N+](=O)[O-])cc1O	-30%	-30%	45µM*	?	-13%	-5%
CC(C)NC(=O)N1CC[C@@]2(CCCN(C(=O)c3csnn3)C2)C1	.	.	3%[12.7 µM]	.	.	12%
C=C(C)CN1C(=O)C(O)(CC(=O)c2ccc3c(c2)OCCO3)c2ccccc21 (stereo not given)	-8%	25%	4%[12.7 µM]	3%	-7%	24%
Cc1ccc(-n2c(-c3ccncc3)n[nH]c2=S)cc1	22µM*	5%	8.9µM*	-2%	0%	-6%
COc1ccc(NC(=O)c2cc(OCCCN(C)C)nn2Cc2ccccc2)cc1	.	.	.	.	.	-16%
CC[C@H](C)[C@H](N)C1=N[C@H](C(=O)N[C@@H](CC(C)C)C(=O)N[C@@H](CCC(=O)O)C(=O)N[C@@H](C(=O)N[C@H]2CCCCNC(=O)[C@@H](CC(N)=O)NC(=O)[C@@H](CC(=O)O)NC(=O)[C@@H](Cc3cnc[nH]3)NC(=O)[C@@H](Cc3ccccc3)NC(=O)[C@@H]([C@@H](C)CC)NC(=O)[C@@H](CCCN)NC2=O)[C@@H](C)CC)CS1	.	.	42%[21.5 µM]	.	.	-11%
COc1ccc(C(=O)N(Cc2ccccc2)Cc2ccccc2)c(O)c1	-12%	.	.	.	.	.
CCOC(=O)c1cnc(-c2ccccc2)nc1N1CCOCC1	16%	42%	12%	5%	2%	16%
COc1cc(CNCc2ccncc2)cc(OC)c1OC	-29%	24%	-4%[0.501 µM]	1%	-3%	-17%
Cn1c(-c2cnn(-c3ccccc3)c2N)n[nH]c1=S	?	39%	28µM*	-10%	-3%	?
CCOc1cc(N2CCOCC2)c(OCC)cc1NS(=O)(=O)c1ccc2c(c1)CC(=O)N2	.	.	.	.	1%	.
O=c1cc(C(F)(F)F)nc(-n2[nH]c3c(c2=O)CCCC3)[nH]1	-2%[57.1 µM]	26%	?	2.5µM*	-8%	-17%
c1ccc(-c2cn(C[C@H]3CC[C@@H]([C@@H]4CC[C@H](Cn5cc(-c6ccccc6)nn5)O4)O3)nn2)cc1	-20%	70%	17%	-3%	-12%	19%
O=C(NCCc1ccccc1Cl)c1ccc2c(=O)n(-c3ccccc3)c(=O)[nH]c2c1	-19%	12%	-8%[59 µM]	-3%	.	.
COc1ccc(CCNC(=O)CSC2=NS(=O)(=O)c3cc(F)ccc3N2)cc1OC	.	.	.	.	-7%	.
O=C(O)c1c[nH]c2ccc([N+](=O)[O-])cc2c1=O	79µM*	0%	.	.	3%	.
CCCC1O[C@@H]2CC3C4CCC5=CC(=O)C=C[C@]5(C)C4C(OC(C)=O)C[C@]3(C)[C@]2(C(=O)COC(C)=O)O1 (stereo not given in full)	18µM*	-17%	8%[59 µM]	-7%	19µM*	-3%
Cc1ccc(C)c(N2CCN(Cc3nnnn3C3CCCCC3)CC2)c1	-20%	24%	-49%[59 µM]	-3%	2%	79µM*
O=C(NCCc1ccccc1)C1CC(=O)N(c2ccc3c(c2)OCCO3)C1 (stereo not given)	-11%	17%	-7%	6%	-3%	.
